Test results published in the supplement of paper PMC11732987, “Enantioselective OTUD7B fragment discovery through chemoproteomics screening and high-throughput optimisation” (Communications Chemistry, 2025).

Assays:
Assay in all cases: log2 ratio of Biotin-Ahx-Ub-VS probe labelling (fragment/DMSO); higher = less target engagement (more negative = stronger competition), active = hit call of the paper (q ≤ 0.05, log2 ratio ≤ -1)
Details in all cases: compound concentration: 200 uM; treatment time: 3 h
[1] = target: T1, OTUD6B (UniProt Q8N6M0)
T1 sequence (whole entry): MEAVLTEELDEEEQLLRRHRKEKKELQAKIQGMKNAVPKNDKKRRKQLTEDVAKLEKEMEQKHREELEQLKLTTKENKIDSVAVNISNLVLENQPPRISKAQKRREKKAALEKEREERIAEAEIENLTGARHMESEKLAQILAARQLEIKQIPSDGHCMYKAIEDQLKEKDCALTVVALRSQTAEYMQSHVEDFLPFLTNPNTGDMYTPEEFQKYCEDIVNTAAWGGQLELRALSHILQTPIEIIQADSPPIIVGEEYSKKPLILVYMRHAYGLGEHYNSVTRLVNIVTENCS
Outline: (§1)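 Each value is an average log2 ratio of fragment to vehicle, tested by unpaired t-test. The underlying Spectronaut label-free quantities were global-median-normalised, and only proteins with ≥2 unique peptides were included. Triplicate HEK293T lysate samples (495 µg) were exposed to fragment at 200 µM or vehicle for 3 h, then to Biotin-Ahx-Ub-VS at 0.5 µM final for 1 h, before NeutrAvidin enrichment of labelled DUBs, LysC and trypsin digestion, and diaPASEF LC-MS/MS.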

[2] = target: T2, OTUD7B (UniProt Q6GQQ9)
T2 sequence (whole entry): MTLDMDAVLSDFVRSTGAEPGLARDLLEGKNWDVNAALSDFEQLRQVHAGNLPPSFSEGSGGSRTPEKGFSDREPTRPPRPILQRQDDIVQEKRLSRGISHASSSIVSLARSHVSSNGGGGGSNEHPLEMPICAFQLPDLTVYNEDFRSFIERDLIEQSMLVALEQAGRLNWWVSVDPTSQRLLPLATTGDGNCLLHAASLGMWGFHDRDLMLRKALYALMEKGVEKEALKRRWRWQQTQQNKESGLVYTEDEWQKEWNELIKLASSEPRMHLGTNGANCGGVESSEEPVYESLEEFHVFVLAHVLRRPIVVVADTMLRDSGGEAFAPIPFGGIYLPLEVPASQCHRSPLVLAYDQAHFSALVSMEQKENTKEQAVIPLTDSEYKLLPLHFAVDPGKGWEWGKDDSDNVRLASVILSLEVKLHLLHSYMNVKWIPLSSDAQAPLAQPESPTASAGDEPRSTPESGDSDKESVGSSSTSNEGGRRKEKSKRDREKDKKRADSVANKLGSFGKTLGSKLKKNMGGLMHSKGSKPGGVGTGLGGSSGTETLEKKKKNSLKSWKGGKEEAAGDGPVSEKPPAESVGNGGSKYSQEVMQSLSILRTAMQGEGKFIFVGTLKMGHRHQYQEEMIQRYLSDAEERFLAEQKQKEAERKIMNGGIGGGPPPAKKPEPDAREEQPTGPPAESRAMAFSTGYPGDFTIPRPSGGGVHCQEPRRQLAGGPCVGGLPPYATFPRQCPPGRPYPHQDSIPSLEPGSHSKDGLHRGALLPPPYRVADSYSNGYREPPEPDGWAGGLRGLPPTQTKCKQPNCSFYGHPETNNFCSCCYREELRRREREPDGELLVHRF
Outline: as §1

[3] = target: PRPF8 (UniProt Q6P2Q9)
Outline: as §1

[4] = target: T3, PSMD7 (UniProt P51665)
T3 sequence (whole entry): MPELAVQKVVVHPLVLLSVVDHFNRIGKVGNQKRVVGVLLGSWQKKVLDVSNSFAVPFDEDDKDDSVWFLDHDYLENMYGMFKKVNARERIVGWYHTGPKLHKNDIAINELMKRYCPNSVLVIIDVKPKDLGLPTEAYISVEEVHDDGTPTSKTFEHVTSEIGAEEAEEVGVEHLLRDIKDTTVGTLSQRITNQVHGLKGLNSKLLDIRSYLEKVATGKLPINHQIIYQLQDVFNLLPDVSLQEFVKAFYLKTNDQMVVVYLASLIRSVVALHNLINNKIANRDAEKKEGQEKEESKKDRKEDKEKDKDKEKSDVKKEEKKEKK
Outline: as §1

[5] = target: UCHL1 (UniProt P09936)
Sequence of UCHL1 (P09936 whole entry, looked up): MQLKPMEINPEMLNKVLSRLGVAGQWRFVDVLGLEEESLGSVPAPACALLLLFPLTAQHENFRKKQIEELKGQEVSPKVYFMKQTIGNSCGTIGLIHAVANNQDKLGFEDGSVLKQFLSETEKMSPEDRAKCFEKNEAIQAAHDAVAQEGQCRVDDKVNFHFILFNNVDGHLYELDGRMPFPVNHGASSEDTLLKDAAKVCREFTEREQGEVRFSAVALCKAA
Outline: as §1

[6] = target: T4, UCHL3 (UniProt P15374)
T4 sequence (whole entry): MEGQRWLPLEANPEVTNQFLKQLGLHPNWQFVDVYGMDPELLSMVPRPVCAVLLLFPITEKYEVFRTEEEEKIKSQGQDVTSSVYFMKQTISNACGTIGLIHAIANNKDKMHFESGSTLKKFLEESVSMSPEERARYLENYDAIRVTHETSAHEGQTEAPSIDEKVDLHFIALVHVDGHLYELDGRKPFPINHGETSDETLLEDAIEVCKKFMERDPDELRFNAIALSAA
Outline: as §1

[7] = target: T5, UCHL5 (UniProt Q9Y5K5)
T5 sequence (whole entry): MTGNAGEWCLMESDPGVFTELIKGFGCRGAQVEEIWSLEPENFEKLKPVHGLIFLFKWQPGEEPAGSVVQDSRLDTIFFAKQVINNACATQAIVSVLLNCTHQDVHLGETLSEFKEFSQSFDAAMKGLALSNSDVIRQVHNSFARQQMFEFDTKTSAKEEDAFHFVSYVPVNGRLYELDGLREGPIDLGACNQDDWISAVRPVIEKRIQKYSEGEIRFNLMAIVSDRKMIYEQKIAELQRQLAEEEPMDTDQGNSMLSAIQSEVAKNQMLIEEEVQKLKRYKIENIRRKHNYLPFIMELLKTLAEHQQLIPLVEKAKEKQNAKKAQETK
Outline: as §1

[8] = target: USP10 (UniProt Q14694)
Sequence of USP10 (Q14694 whole entry): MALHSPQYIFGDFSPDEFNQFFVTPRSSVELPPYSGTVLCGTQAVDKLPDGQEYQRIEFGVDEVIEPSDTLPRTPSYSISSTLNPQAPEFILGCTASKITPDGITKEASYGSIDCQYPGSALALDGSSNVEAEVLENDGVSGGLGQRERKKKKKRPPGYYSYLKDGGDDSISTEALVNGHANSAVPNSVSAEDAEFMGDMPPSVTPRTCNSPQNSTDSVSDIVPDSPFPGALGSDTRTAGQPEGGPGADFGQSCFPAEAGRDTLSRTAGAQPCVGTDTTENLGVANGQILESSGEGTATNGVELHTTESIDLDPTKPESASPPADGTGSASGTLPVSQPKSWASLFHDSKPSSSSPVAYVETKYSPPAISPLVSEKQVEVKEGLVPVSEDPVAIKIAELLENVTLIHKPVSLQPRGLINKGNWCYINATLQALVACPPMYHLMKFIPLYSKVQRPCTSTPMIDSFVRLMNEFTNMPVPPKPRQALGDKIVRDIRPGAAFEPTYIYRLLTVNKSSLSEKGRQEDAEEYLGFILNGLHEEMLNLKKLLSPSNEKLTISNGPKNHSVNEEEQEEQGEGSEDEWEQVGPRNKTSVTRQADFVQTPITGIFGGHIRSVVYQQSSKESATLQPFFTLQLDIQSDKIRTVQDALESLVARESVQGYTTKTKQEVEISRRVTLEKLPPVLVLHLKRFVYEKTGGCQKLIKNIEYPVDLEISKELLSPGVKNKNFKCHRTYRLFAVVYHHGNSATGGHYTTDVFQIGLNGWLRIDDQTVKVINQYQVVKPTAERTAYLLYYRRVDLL
Outline: as §1

[9] = target: T6, USP15 (UniProt Q9Y4E8)
T6 sequence (whole entry): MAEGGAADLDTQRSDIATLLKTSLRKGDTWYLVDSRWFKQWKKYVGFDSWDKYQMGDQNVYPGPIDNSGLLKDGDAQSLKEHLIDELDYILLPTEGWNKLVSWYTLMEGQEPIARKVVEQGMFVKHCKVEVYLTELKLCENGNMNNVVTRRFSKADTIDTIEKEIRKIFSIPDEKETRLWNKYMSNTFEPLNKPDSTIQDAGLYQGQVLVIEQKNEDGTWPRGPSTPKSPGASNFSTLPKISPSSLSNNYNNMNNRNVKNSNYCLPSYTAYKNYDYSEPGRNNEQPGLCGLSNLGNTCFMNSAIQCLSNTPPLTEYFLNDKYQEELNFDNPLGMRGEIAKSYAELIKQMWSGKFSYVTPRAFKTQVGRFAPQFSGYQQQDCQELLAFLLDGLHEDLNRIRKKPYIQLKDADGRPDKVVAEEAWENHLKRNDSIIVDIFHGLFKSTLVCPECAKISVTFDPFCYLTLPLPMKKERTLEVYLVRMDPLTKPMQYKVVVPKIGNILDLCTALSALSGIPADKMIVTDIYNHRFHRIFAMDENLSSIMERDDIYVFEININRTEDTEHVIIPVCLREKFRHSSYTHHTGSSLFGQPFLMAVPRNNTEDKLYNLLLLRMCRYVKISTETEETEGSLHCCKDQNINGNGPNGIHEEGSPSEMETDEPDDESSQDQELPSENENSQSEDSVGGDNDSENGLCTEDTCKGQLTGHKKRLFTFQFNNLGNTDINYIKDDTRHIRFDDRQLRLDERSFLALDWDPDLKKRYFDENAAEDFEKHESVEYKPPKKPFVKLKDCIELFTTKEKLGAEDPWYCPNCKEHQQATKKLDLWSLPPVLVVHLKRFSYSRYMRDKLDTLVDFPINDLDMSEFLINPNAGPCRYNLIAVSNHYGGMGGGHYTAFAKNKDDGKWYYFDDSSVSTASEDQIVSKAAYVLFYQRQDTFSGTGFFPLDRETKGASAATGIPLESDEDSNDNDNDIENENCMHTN
Outline: as §1

[10] = target: USP16 (UniProt Q9Y5T5)
Sequence of USP16 (Q9Y5T5 whole entry, looked up): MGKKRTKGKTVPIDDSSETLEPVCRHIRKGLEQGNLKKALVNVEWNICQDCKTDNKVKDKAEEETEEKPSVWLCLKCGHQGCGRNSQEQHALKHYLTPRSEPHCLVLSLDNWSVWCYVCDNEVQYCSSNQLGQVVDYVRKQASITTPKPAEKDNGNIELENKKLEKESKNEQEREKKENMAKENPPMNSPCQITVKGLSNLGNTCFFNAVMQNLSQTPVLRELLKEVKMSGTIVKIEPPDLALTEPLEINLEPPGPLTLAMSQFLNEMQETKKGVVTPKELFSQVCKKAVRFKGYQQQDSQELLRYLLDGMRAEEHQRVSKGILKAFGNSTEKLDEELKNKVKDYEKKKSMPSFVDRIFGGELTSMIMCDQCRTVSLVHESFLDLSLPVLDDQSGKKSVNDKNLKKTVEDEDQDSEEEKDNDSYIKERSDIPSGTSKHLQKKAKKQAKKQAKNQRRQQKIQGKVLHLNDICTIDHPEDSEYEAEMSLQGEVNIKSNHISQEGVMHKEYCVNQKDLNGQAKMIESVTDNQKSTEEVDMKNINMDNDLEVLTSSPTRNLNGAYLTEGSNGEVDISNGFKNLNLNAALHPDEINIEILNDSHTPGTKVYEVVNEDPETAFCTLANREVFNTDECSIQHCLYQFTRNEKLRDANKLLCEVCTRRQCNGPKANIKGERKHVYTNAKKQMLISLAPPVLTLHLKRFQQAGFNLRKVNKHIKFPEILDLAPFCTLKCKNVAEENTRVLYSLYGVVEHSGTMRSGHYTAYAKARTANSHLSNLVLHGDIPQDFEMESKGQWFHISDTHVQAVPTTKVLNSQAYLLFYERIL
Outline: as §1

Measured: log2 ratio of Biotin-Ahx-Ub-VS probe labelling

CC1CCc2onc(CNC(=O)CCl)c2C1 (stereo not given)
active: [5] -1.33
inactive: [1] -0.0903 | [2] -0.588 | [3] -0.225 | [4] -0.0595 | [6] 0.123 | [7] -0.175 | [8] -0.0579 | [9] -0.0914 | [10] 0.406
